PubChem BioAssay (Tox21)
Results filed as inconclusive are left out. Where a call stands in place of a potency, no number is given. Calls of active or inactive are those of the source. Unless noted, calls come from the whole dose curve.

Experiments:
[1] = Nuclear factor erythroid 2-related factor 2/antioxidant responsive element (Nrf2/ARE) small molecule agonists: luciferase reporter gene qHTS assay in human keratinocytes (AID 1919969); note: nearly all actives have a fitted effect of over 35% in size; note: potency is the fitted concentration of half-maximal effect
[2] = target: Gonadotropin-releasing hormone receptor (Homo sapiens) (UniProt P30968); experiment: Human gonadotropin-releasing hormone receptor (GnRHR) small molecule agonists, calcium flux assay in GnRHR-HEK293 cells (AID 1920063); note: nearly all actives have a fitted effect of over 35% in size
How it was run: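 Agonist activity was measured as intracellular calcium flux in HEK293 cells engineered to stably express human GnRHR. After dye loading for 1 hour at 37 C, compounds in DMSO were added and fluorescence was followed for 3 minutes.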

[3] = target: KiSS-1 receptor (Homo sapiens) (UniProt Q969F8); experiment: Human kisspeptin (KISS1R) small molecule agonists, calcium flux assay in KISS1R-HEK293 cells (AID 1920064; active = well fitted activation curve with a large enough effect in the repeat runs)
How it was run: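 Agonist activity is monitored as intracellular calcium rise in engineered HEK293 cells carrying human KISS1R. Cells are dye-loaded for 1 h at 37 C before compound addition, and fluorescence is recorded for 3 min.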

[4] = G protein-coupled receptor (GPCR) small molecule agonists, calcium flux assay: HEK293 wild type cell line counter screen (AID 1920065)
How it was run: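 Seed cells, incubate 18 h (37 C, 5% CO2); add calcium dye, 1 h at 37 C; pin-transfer compounds, ATP control or DMSO; read fluorescence 480/540 nm each second for 3 min.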

[5] = p53 small molecule agonists, cell-based qHTS assay with rat liver microsomes (AID 1963578)
How it was run: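 Agonist mode in p53RE-bla reporter cells, with compounds co-incubated 16 h at 37 C alongside 0.5 mg/mL rat liver microsomes and 0.5 mg/mL NADPH (final), followed by a 2 h LiveBLAzer detection step.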

[6] = p53 small molecule agonists, cell-based qHTS assay with human liver microsomes: qHTS cell viability counter screen (AID 1963579); note: nearly all actives have a fitted effect of over 45% in size
How it was run: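 Metabolically activated exposure: compounds, human liver microsomes and NADPH (0.5 mg/mL final apiece) were added to p53RE-bla cells seeded 5 h earlier, left 16 h at 37 C, and then assessed for viability by CellTiter-Glo luminescence.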

[7] = p53 small molecule agonists, cell-based qHTS assay with rat liver microsomes: qHTS cell viability counter screen (AID 1963580); note: nearly all actives have a fitted effect of over 45% in size
How it was run: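 Counter screen for cytotoxicity under metabolic activation: rat liver microsomes and NADPH, 0.5 mg/mL final each, added with compounds to p53RE-bla HCT-116 cells; 16 h at 37 C, then ATP luminescence read.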

[8] = p53 small molecule agonists, cell-based qHTS assay (AID 1963582; active = well fitted activation curve with a large enough effect in the signal ratio in the repeat runs, not every such curve was filed as active; the % refers to the signal ratio)
How it was run: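 Cells carrying a p53-responsive bla reporter are treated with test compounds for 16 h at 37 C; beta-lactamase activity is then detected with LiveBLAzer B/G FRET substrate after 2 h at room temperature.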

[9] = target: 5-hydroxytryptamine receptor 2A (Homo sapiens) (UniProt P28223); experiment: 5-hydroxytryptamine receptor 2A (HTR2A) small molecule antagonists, cell-based qHTS assay (AID 1963586); note: nearly all actives have a fitted effect of over 45% in size; note: potency is the fitted concentration of half-maximal effect
How it was run: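 CHO cells stably expressing human HTR2A were plated for 18 h at 37 C, then loaded with calcium dye for 1 h. Compounds were preincubated 5 min at room temperature before DOI (4 nM solution) was added. Kinetic fluorescence was read for 3 min.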

[10] = target: 5-hydroxytryptamine receptor 2A (Homo sapiens) (UniProt P28223); experiment: 5-hydroxytryptamine receptor 2A (HTR2A) small molecule agonists, cell-based qHTS assay (AID 1963587); note: nearly all actives have a fitted effect of over 30% in size; note: potency is the fitted concentration of half-maximal effect
How it was run: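 HTR2A-CHO cells, plated 18 h at 37 C/5% CO2, dye-loaded 1 h at 37 C; compounds in DMSO added by pin tool (agonist mode). Intracellular calcium flux read as kinetic fluorescence on FDSS over 2 min at 1 s intervals.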

[11] = target: Muscarinic acetylcholine receptor M1 (Homo sapiens) (UniProt P11229); experiment: Cholinergic receptor muscarinic 1 (CHRM1) small molecule antagonists, cell-based qHTS assay (AID 1963588); note: nearly all actives have a fitted effect of over 40% in size; note: potency is the fitted concentration of half-maximal effect
How it was run: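 Compounds were tested at 15 concentrations in three independent runs. Dye-loaded CHRM1-CHO cells were exposed 5 min at room temperature before stimulation by acetylcholine added at 50nM. Intracellular calcium was read kinetically on FDSS for 3 min.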

[12] = target: Muscarinic acetylcholine receptor M1 (Homo sapiens) (UniProt P11229); experiment: Cholinergic receptor muscarinic 1 (CHRM1) small molecule agonists, cell-based qHTS assay (AID 1963589); note: nearly all actives have a fitted effect of over 35% in size
How it was run: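 Cells were plated and incubated 18 h at 37 C/5% CO2, loaded with calcium dye for 1 h at 37 C, then treated with compounds in DMSO. Fluorescence was recorded kinetically at 1 sec intervals.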

[13] = cAMP Responsive Elements (CRE) small molecule agonists, cell-based qHTS assay (AID 1963590)
How it was run: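 Cells carrying a CRE-driven beta-lactamase reporter (HEK 293T) are seeded, incubated overnight (18 h), and treated with test compounds for 3 h at 37 C; reporter activity is then detected with a FRET substrate after 2 h at room temperature.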

[14] = target: Beta-2 adrenergic receptor (Homo sapiens) (UniProt P07550); experiment: Adrenergic beta2 receptor (ADRB2) small molecule antagonists, cell-based qHTS assay (AID 1963592); note: nearly all actives have a fitted effect of over 50% in size; note: potency is the fitted concentration of half-maximal effect
How it was run: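 Assay format: CHO-ADRB2 cells, 18-20hr seeding at 37C/5% CO2, then compound plus 1nM isoproterenol agonist mix for 0.5hr RT. Homogeneous time-resolved fluorescence cAMP detection after 1hr, expressed as 665/615 nm ratio.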

[15] = target: Beta-2 adrenergic receptor (Homo sapiens) (UniProt P07550); experiment: Adrenergic beta2 receptor (ADRB2) small molecule agonists, cell-based qHTS assay (AID 1963593);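 note: CHO cells stably overexpressing human ADRB2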
How it was run: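 CHO cells stably over-expressing ADRB2 were plated overnight at 37C, then dosed with compounds plus a stimulation mix containing 100uM IBMX and 25uM Ro-20-1724 for 0.5hr at room temperature. cAMP was measured by HTRF competition, 1hr.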

[16] = target: D(2) dopamine receptor (Homo sapiens) (UniProt P14416); experiment: Dopamine D2 receptor (DRD2) small molecule antagonists, cell-based qHTS assay (AID 1963595; active = well fitted inhibition curve with a large enough effect in the signal ratio in the repeat runs, with a control signal flat; the % refers to the signal ratio)
How it was run: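 Antagonism was scored as restored cAMP in HEK293-DRD2 cells. These cells were stimulated with 200 nM NKH477 and 12 nM quinpirole for 30 min at room temperature, in the presence of 0.1 mM Ro20-1724.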

[17] = cAMP Responsive Elements (CRE) small molecule antagonists, cell-based qHTS assay (AID 1963591; active = well fitted inhibition curve with a large enough effect in the signal ratio in the repeat runs, not every such curve was filed as active; the % refers to the signal ratio; note: potency is the fitted concentration of half-maximal effect)
How it was run: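 Cells (CRE-bla HEK 293T, DMEM with 10% dialyzed FBS and 25 mM HEPES) are seeded and incubated 18 h. Compounds are added with NKH477 agonist at 0.25 uM final for 3 h, then FRET substrate for 2 h.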

[18] = p53 small molecule agonists, cell-based qHTS assay: qHTS cell viability counter screen (AID 1963581); note: nearly all actives have a fitted effect of over 45% in size
How it was run: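 Viability was counter-screened in parallel with the p53 agonist reporter by measuring intracellular ATP luminescence in the same HCT-116 p53RE-bla wells after 16 h compound treatment at 37 C.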

[19] = target: D(2) dopamine receptor (Homo sapiens) (UniProt P14416); experiment: Dopamine D2 receptor (DRD2) small molecule agonists, cell-based qHTS assay (AID 1963594); note: nearly all actives have a fitted effect of over 35% in size; note: potency is the fitted concentration of half-maximal effect
How it was run: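 HEK293 cells stably expressing DRD2 were cultured 24 h at 37 C, then given Ro20-1724 (0.1 mM final) and compounds for 10 min at room temperature. NKH477 (200nM) was then added for 30 min. cAMP was read by HTRF.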

[20] = p53 small molecule agonists, cell-based qHTS assay with human liver microsomes (AID 1963577);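 note: p53 response element beta-lactamase reporter cells with liver microsomes plus NADPH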
How it was run: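 In this qHTS, p53 response-element beta-lactamase cells receive test compound together with a microsome/NADPH activating system (0.5 mg/mL final each) and are incubated 16 h at 37 C before LiveBLAzer fluorescence detection.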

Sequence of Gonadotropin-releasing hormone receptor (Homo sapiens) (P30968 whole entry, looked up): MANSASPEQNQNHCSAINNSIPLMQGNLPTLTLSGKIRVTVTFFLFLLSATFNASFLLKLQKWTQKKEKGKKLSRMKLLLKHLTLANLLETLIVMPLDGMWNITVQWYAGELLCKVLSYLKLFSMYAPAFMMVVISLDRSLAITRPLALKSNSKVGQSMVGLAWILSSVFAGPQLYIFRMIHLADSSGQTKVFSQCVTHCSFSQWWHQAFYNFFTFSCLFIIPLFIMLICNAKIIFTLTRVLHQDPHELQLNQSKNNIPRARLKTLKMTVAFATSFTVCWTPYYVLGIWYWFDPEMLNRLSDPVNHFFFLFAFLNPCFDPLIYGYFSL
Sequence of D(2) dopamine receptor (Homo sapiens) (P14416 whole entry, looked up): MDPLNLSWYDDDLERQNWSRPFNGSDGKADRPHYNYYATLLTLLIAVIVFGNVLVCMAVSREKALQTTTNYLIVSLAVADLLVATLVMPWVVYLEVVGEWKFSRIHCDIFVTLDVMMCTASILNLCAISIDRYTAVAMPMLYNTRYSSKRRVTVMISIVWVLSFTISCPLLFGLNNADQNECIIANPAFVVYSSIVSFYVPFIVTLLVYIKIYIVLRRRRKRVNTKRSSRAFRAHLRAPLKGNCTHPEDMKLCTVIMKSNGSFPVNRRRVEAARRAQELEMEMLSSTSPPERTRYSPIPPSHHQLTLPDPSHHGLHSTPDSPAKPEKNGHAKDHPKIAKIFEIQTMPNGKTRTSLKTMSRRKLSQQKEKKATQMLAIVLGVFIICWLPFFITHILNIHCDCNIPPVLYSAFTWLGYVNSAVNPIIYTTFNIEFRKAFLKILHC
Sequence of Beta-2 adrenergic receptor (Homo sapiens) (P07550 whole entry, looked up): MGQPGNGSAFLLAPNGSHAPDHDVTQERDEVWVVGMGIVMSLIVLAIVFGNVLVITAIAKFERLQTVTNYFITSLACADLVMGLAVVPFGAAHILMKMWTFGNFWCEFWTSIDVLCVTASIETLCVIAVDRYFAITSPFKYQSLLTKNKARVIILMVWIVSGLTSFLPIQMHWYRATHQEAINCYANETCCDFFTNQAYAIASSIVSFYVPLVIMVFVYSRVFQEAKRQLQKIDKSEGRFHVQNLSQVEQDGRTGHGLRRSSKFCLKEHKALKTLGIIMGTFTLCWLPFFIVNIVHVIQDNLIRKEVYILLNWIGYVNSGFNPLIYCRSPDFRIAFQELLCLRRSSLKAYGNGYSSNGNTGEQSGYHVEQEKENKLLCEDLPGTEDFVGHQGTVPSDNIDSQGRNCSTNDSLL
Sequence of 5-hydroxytryptamine receptor 2A (Homo sapiens) (P28223 whole entry, looked up): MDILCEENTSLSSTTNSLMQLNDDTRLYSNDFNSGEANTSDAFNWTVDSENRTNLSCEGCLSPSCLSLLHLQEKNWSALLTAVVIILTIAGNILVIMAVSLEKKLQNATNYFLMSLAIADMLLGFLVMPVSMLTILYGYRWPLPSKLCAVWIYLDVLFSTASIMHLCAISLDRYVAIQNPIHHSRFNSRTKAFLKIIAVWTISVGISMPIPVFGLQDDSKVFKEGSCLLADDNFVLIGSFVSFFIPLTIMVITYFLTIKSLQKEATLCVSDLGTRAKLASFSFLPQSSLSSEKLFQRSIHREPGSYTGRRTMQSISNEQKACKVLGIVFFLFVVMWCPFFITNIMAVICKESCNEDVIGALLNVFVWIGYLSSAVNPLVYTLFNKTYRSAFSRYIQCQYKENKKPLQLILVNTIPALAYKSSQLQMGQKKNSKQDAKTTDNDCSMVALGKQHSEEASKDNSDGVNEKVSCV
Sequence of Muscarinic acetylcholine receptor M1 (Homo sapiens) (P11229 whole entry, looked up): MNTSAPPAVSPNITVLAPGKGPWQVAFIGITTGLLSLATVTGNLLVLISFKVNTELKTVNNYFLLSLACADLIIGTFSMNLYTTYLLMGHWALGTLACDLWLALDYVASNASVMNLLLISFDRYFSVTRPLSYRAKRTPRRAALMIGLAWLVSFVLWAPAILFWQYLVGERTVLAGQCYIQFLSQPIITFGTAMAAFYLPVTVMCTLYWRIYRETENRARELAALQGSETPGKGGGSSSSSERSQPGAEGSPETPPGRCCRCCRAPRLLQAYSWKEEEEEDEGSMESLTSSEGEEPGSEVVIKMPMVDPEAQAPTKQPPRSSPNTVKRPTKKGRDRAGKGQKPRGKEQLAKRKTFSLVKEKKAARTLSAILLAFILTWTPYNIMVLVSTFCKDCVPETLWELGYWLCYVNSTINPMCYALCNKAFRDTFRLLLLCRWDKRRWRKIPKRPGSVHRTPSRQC
Sequence of KiSS-1 receptor (Homo sapiens) (Q969F8 whole entry, looked up): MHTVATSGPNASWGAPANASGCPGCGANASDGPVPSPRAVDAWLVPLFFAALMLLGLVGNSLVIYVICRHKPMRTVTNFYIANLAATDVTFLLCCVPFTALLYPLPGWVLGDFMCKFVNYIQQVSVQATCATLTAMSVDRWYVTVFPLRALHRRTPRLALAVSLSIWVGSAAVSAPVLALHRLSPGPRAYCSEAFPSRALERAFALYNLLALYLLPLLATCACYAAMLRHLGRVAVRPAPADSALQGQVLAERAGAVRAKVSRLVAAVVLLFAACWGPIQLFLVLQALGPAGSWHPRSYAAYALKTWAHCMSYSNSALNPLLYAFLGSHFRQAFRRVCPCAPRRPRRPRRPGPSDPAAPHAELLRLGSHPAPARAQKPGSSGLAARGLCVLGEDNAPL

Row | SMILES | Potency [1] | Potency [2] | Potency [3] | Potency [4] | Potency [5] | Potency [6] | Potency [7] | Potency [8] | Potency [9] | Potency [10] | Potency [11] | Potency [12] | Potency [13] | Potency [14] | Potency [15] | Potency [16] | Potency [17] | Potency [18] | Potency [19] | Potency [20]
1 | C=CCN1C[C@H](C(=O)N(CCCN(C)C)C(=O)NCC)C[C@@H]2c3cccc4[nH]cc(c34)C[C@H]21 | inactive | inactive | inactive | inactive | inactive | inactive | inactive | inactive | 0.0006 µM (active) | 0.0019 µM (active) | inactive | inactive | inactive | inactive | inactive | inactive |  |  |  | 
2 | CCN(CC)CCNc1ccc(CO)c2sc3ccccc3c(=O)c12 | 11.9 µM (active) | inactive | inactive | inactive | inactive | inactive | inactive |  | inactive |  |  | inactive |  | 16.8 µM (active) |  |  | 26.6 µM (active) |  |  | 
3 | CCOc1ccc2nc3cc(N)ccc3c(N)c2c1 | 29.8 µM (active) | inactive | inactive | inactive | inactive | inactive | inactive |  | inactive | inactive | inactive | inactive |  | inactive |  | inactive |  | inactive | inactive | 
4 | COC(=O)C1=C(C)NC(C)=C(C(=O)O[C@@H]2CCCN(Cc3ccccc3)C2)[C@@H]1c1cccc([N+](=O)[O-])c1 | inactive | inactive | inactive | inactive | inactive | inactive | inactive | inactive | inactive | inactive |  | inactive | inactive | inactive | inactive | inactive | inactive | inactive |  | 
5 | C#C[C@]1(OC(C)=O)CC[C@H]2[C@@H]3CCC4=C/C(=N/O)CC[C@@H]4[C@H]3CC[C@@]21CC | inactive | inactive | inactive | inactive | inactive | inactive | inactive |  | inactive | inactive |  | inactive |  |  |  | inactive | inactive | inactive | inactive | 
6 | CNC(=S)NC | inactive | inactive | inactive | inactive | inactive | inactive |  |  | inactive | inactive | inactive | inactive |  | inactive |  | inactive |  |  | inactive | 
7 | C[C@]12CC[C@@H]3c4ccc(O)cc4CC[C@H]3[C@@H]1CC[C@@H]2OC(=O)CCC1CCCC1 | inactive | inactive | inactive | inactive | inactive | inactive | inactive | inactive | inactive | inactive | inactive | inactive | inactive | inactive |  | inactive | inactive | inactive | inactive | 
8 | CCCCCCCCCCCCN(CCCCCCCCCCCC)CCCCCCCCCCCC | inactive | inactive | inactive | inactive | inactive | inactive | inactive | inactive | inactive | inactive | inactive | inactive |  | inactive | inactive | inactive |  | inactive | inactive | 
9 | CCCCCC[C@@H](O)C/C=C\CCCCCCCC(=O)O | inactive | inactive | inactive | inactive | inactive | inactive | inactive | inactive | inactive |  | inactive | inactive |  | inactive | inactive | inactive | inactive | inactive | inactive | 
10 | O=C1CCC/C=C\CCCCCCCCCC1 | 54.5 µM (active) | inactive | inactive | inactive |  |  |  |  | inactive | inactive |  | inactive | inactive |  | inactive | inactive | inactive |  | inactive | inactive
11 | CO/N=C(/C(=O)N[C@@H]1C(=O)N2C(C(=O)OCOC(=O)C(C)(C)C)=C(C)CS[C@H]12)c1csc(N)n1 | inactive | inactive | inactive | inactive | inactive | inactive | inactive | inactive | inactive | inactive | inactive | inactive |  | inactive |  | inactive |  |  | inactive | 
12 | COc1cc2ncnc(Nc3ccc(F)c(Cl)c3)c2cc1OCCCN1CCOCC1 | inactive | inactive | inactive | inactive | inactive | inactive | inactive |  |  | inactive | inactive |  |  | inactive | inactive |  |  |  | inactive | 
13 | COC(=O)[C@@H](N)Cc1ccc(O)c(O)c1 | inactive | inactive | inactive | inactive | inactive | inactive | inactive | inactive |  |  | inactive | inactive | inactive | inactive | inactive | inactive | inactive | inactive | 26.6 µM (active) | 
14 | CC[N+](CC)(CC)CCOc1ccc(/C=C/c2ccccc2)cc1 | inactive | inactive | inactive | inactive | inactive | inactive | inactive |  | 18.3 µM (active) | inactive | 1.16 µM (active) | inactive | inactive | inactive |  |  |  |  |  | 
